# Records with an inconclusive call do not appear. Entries that show only a call come without a potency. Active and inactive are the calls of the source. Unless noted, calls follow the shape of the dose curve; as a rule, active = well fitted curve in the direction sought with a large enough effect in the repeat runs; inconclusive = weak or mixed curves; inactive = no such curve, though single readings can be large; an effect the other way counts as inactive or inconclusive.
# Columns and labels:
# [1] = qHTS assay to identify small molecule antagonists of the vitamin D receptor (VDR) signaling pathway - cell viability counter screen (AID 743225); settings: VDR-bla HEK293T viability, CellTiter-Glo luminescence, 16 h; series mostly up to 61 µM; also: nearly all actives have a fitted effect of over 50% in size; also: potency is read from the fitted curve at half-maximal effect
# In short: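 Viability counter screen run in the same wells as the beta-lactamase reporter assay: HEK 293T VDR-UAS-bla cells, 16 h compound exposure at 37C with 3 nM (final) 1-alpha,25-dihydroxyvitamin D3. CellTiter-Glo luminescence, 30 min, room temperature.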
# [2] = qHTS assay to identify small molecule agonists of the NFkB signaling pathway - cell viability counter screen (AID 1159515; calls by dose curve; also: nearly all actives have a fitted effect of over 55% in size; also: potency is read from the fitted curve at half-maximal effect); settings: NFkB-bla ME-180 viability, CellTiter-Glo luminescence, 5 h; series mostly up to 61 µM
# In short: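 Luminescence from CellTiter-Glo (30 min, room temperature) gives viability, measured in the same wells as the beta-lactamase reporter read. Cells were NFkB-bla ME-180, 2,000 per well, treated 5 hr with compounds.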
# [3] = qHTS assay to identify small molecule agonists of the endoplasmic reticulum stress response signaling pathway - cell viability counter screen (AID 1159517; calls by dose curve; also: nearly all actives have a fitted effect of over 50% in size; also: potency is read from the fitted curve at half-maximal effect); settings: ESRE-bla HeLa viability, CellTiter-Glo luminescence, 5 h; series mostly up to 61 µM
# In short: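 CellTiter-Glo was added to wells already read for beta-lactamase FRET, and luminescence was recorded 30 min later. Cells: ESRE-bla HeLa, 1,500 per well, compound exposure 5 hr at 37 C.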
# [4] = molecular target: Nuclear receptor ROR-gamma (Homo sapiens) (UniProt P51449); assay: qHTS assay to identify small molecule antagonists of the retinoid-related orphan receptor gamma (ROR-gamma) signaling pathway (AID 1159521; also: nearly all actives have a fitted effect of over 50% in size; also: potency is read from the fitted curve at half-maximal effect); settings: Tet-on RORgamma CHO cells, RORE-luciferase, 16 h; series mostly up to 92.4 µM
# In short: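 Luminescence readout (ONE-Glo, 30 min RT) after 16 h doxycycline induction; loss of signal scored as antagonism. CHO cells with TET-inducible RORγ and RORE-LUC reporter; compounds added 2 h before 1 uM final doxycycline.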
# [5] = qHTS assay to identify small molecule agonists of the AP-1 signaling pathway - cell viability counter screen (AID 1159525; calls by dose curve; also: nearly all actives have a fitted effect of over 55% in size); settings: ME-180 AP-1-bla cells viability, ATP luminescence, 5 h; series mostly up to 76.8 µM
# In short: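 ME-180 AP-1-bla, 2500 cells/well, Opti-MEM + 0.5% dialyzed FBS; overnight 37 °C; cpd 15-pt titration, 5 h 37 °C; CellTiter-Glo 30 min RT; luminescence read; normalised to TOAB and DMSO controls.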
# [6] = qHTS assay to identify small molecule agonists of the RXR signaling pathway - cell viability counter screen (AID 1159529); settings: RXR-alpha-bla HEK293T viability, CellTiter-Glo, 16 h; series mostly up to 76.8 µM; also: nearly all actives have a fitted effect of over 50% in size; also: potency is read from the fitted curve at half-maximal effect
# In short: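 Luminescence from CellTiter-Glo (30 min, RT) measured viability in the same wells as the beta-lactamase reporter readout. Cells: GeneBLAzer RXR-alpha HEK 293T, 2% charcoal-stripped FBS. Compound exposure 16 hr, 37 C.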
# [7] = qHTS assay to identify small molecule antagonists of the retinoid acid receptor (RAR) signaling pathway - cell viability counter screen (AID 1159551); settings: C3RL4 cells viability, ATP luminescence (CellTiter-Glo), 6 h; series mostly up to 92.4 µM; also: nearly all actives have a fitted effect of over 35% in size
# In short: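 Luminescent ATP quantitation (CellTiter-Glo) gave cell viability in C3RL4 cells exposed to test chemicals for 6 h at 37 C alongside 1 uM final retinol.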
# [8] = qHTS assay to identify small molecule agonists of the retinoic acid receptor (RAR) signaling pathway (AID 1159553); settings: C3RL4 RARE luciferase reporter, agonist, 6 h; series mostly up to 73.3 µM
# In short: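 Luminescence from a RARE-driven luciferase reporter in C3RL4 cells served as the read-out, measured after 30 min with detection reagent at room temperature. Compounds in DMSO were applied for 6 hr at 37 C following overnight seeding.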
# [9] = qHTS assay to identify small molecule antagonists of the retinoic acid receptor (RAR) signaling pathway (AID 1159552; also: nearly all actives have a fitted effect of over 50% in size; also: potency is read from the fitted curve at half-maximal effect); settings: C3RL4 RARE luciferase reporter, retinol-stimulated, 6 h; series mostly up to 92.4 µM
# In short: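 Luminescence from a RARE luciferase reporter in C3RL4 cells served as read-out. Cells received compounds together with 1 uM final retinol and incubated 6 hr at 37 C before detection reagent was added for 30 min at room temperature.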
# [10] = qHTS assay to identify small molecule agonists of the vitamin D receptor (VDR) signaling pathway - cell viability counter screen (AID 743224); settings: VDR-bla HEK293T viability, CellTiter-Glo luminescence, 16 h; series mostly up to 62.6 µM; also: nearly all actives have a fitted effect of over 50% in size; also: potency is read from the fitted curve at half-maximal effect
# In short: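 Luminescence from CellTiter-Glo, read after 30 min at room temperature, reports viability of VDR-bla cells treated with compounds for 16 h at 37C in the wells used for the beta-lactamase FRET read.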
# [11] = qHTS assay to identify small molecule antagonists of the retinoid-related orphan receptor gamma (ROR-gamma) signaling pathway - cell viability counter screen (AID 1159520); settings: Tet-on RORgamma CHO cells viability, ATP luminescence, 16 h; series mostly up to 92.4 µM; also: nearly all actives have a fitted effect of over 50% in size; also: potency is read from the fitted curve at half-maximal effect
# In short: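 Tet-on ROR gamma CHO cells (1,000/well) were plated 4 hr, given compounds in DMSO for 2 hr at 37 C, then induced with 1 uM final doxycycline for 16 hr. Viability was read as ATP by CellTiter-Glo luminescence after 30 min.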
# [12] = qHTS assay to identify small molecule agonists of the AP-1 signaling pathway (AID 1159526; calls by dose curve); settings: ME-180 (cervical carcinoma) AP-1-bla reporter, beta-lactamase FRET ratio, 5 h; series mostly up to 76.8 µM
# [13] = qHTS assay to identify small molecule antagonists of the estrogen related receptor (ERR) signaling pathway - cell viability counter screen (AID 1224818); settings: ERR reporter cell line viability counter screen; series mostly up to 46.1 µM;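 also: viability measured after 17.5 h of compound exposure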
# In short: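 Multiplexed counter screen to separate cytotoxic compounds from true ERR modulators. ERR cells received DMSO-dissolved compounds after a 6 h pre-incubation, were exposed 17.5 h at 37 C, then assayed with CellTiter-Fluor fluorescence.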
# [14] = qHTS assay to identify small molecule agonists of the estrogen related receptor (ERR) signaling pathway (AID 1224820); settings: ERR reporter cell line, luciferase agonist mode; series mostly up to 46.1 µM
# In short: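 ERR reporter cell line (from NTP), 2,000 cells/well, incubated 6 h before compound addition, then 18 h at 37 C. Luminescence measured 30 min after One-Glo reagent at room temperature.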
# [15] = system: estrogen-related receptor alpha (ERRalpha) with PGC-1alpha coactivator, human; assay: qHTS assay to identify small molecule antagonists of the estrogen related receptor signaling pathway with the pleiotropic PPARgamma coactivator (PGC) (AID 1224821; calls by dose curve); settings: ERR/PGC reporter cell line, luciferase, antagonist mode; series mostly up to 46.1 µM
# In short: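 PGC/ERR reporter cell line, plated 6 h before compound addition, then exposed 18 h at 37 °C. Luciferase activity read by luminescence 30 min after One-Glo addition; decrease indicates antagonism.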
# [16] = qHTS assay to identify small molecule agonists of the estrogen related receptor signaling pathway with the pleiotropic PPARgamma coactivator (PGC) (AID 1224823); settings: ERR/PGC reporter cell line, luciferase agonist mode; series mostly up to 46.1 µM
# In short: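 PGC/ERR reporter cells seeded 6 h, then exposed to compounds (23 nL in DMSO) for 18 h at 37 C. One-Glo luciferase luminescence read after 30 min at room temperature.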
# [17] = qHTS assay to identify small molecule antagonists of the estrogen related receptor signaling pathway with the pleiotropic PPARgamma coactivator (PGC) cell viability counter screen (AID 1224822;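 also: viability read after 17.5 h compound exposure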); settings: ERR/PGC reporter cell line viability counter screen; series mostly up to 46.1 µM
# In short: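 Cells: PGC/ERR, 2,000/well, 1536-well format. Pre-incubation 6 h, 37 C/5% CO2. Compound exposure 17.5 h, 37 C. Detection: CellTiter-Fluor, 30 min, fluorescence.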
# [18] = molecular target: Retinoic acid receptor RXR-alpha (Homo sapiens) (UniProt P19793); assay: qHTS assay to identify small molecule agonists of the RXR signaling pathway (AID 1159527; calls by dose curve; also: nearly all actives have a fitted effect of over 35% in size); settings: HEK293T RXRa-UAS-bla, beta-lactamase ratio, 16 h; series mostly up to 76.8 µM
# In short: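 Agonist mode; 9-cis retinoic acid positive control. HEK 293T UAS-bla reporter cells, 2% charcoal-stripped FBS, 16 hr compound exposure at 37 C/5% CO2. LiveBLAzer B/G FRET substrate 2 hr RT; ex 405, em 460/530 nm.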
# Retinoic acid receptor RXR-alpha (Homo sapiens), sequence (P19793 whole entry, looked up): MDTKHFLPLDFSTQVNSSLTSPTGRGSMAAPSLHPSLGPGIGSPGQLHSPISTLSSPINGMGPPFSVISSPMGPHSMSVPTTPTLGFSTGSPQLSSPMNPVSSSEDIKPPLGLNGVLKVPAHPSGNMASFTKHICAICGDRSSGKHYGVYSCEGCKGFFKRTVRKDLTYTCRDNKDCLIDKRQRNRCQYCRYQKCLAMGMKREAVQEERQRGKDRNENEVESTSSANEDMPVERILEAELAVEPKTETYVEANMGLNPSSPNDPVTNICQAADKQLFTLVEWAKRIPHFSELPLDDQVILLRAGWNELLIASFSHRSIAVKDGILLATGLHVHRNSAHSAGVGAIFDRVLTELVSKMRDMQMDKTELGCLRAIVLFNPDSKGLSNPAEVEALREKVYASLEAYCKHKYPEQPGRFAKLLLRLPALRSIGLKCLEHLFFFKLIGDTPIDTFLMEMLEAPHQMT
smiles,measurement,setting,value
CN(C/C=C/C#CC(C)(C)C)Cc1cccc2ccccc12,Potency,[1],inactive
same,Potency,[2],21.3 µM (active)
same,Potency,[3],inactive
same,Potency,[4],inactive
same,Potency,[5],inactive
same,Potency,[6],7.56 µM (active)
same,Potency,[7],inactive
same,Potency,[8],inactive
[Cl][Au]([Cl])[Cl],Potency,[1],11 µM (active)
same,Potency,[2],inactive
same,Potency,[3],inactive
same,Potency,[4],5.45 µM (active)
same,Potency,[5],inactive
same,Potency,[6],24.5 µM (active)
same,Potency,[9],30.6 µM (active)
CC(C)n1nc(-c2cc3cc(O)ccc3[nH]2)c2c(N)ncnc21,Potency,[10],15 µM (active)
same,Potency,[1],inactive
same,Potency,[2],inactive
same,Potency,[3],9.52 µM (active)
same,Potency,[11],2.98 µM (active)
same,Potency,[12],inactive
CCOc1nc2cccc(C(=O)OC(C)OC(=O)OC3CCCCC3)c2n1Cc1ccc(-c2ccccc2-c2nn[nH]n2)cc1 (centres undefined),Potency,[10],27.5 µM (active)
same,Potency,[1],19.5 µM (active)
same,Potency,[2],43.6 µM (active)
same,Potency,[3],21.9 µM (active)
same,Potency,[11],24.3 µM (active)
same,Potency,[6],27.5 µM (active)
same,Potency,[9],48.5 µM (active)
same,Potency,[8],inactive
NNc1nc(-c2ccc(N)cc2)cs1,Potency,[1],inactive
same,Potency,[2],inactive
same,Potency,[3],inactive
same,Potency,[11],inactive
same,Potency,[6],inactive
Cc1c(C)c2c(c(C)c1O)CCC(C)(COc1ccc(CC3SC(=O)NC3=O)cc1)O2 (centres undefined),Potency,[10],inactive
same,Potency,[1],inactive
same,Potency,[2],inactive
same,Potency,[3],inactive
same,Potency,[11],inactive
same,Potency,[12],inactive
same,Potency,[6],inactive
same,Potency,[7],inactive
NC(=O)N1C(=O)C(C(=O)c2cc(Cl)cs2)c2cc(F)c(Cl)cc21 (centres undefined),Potency,[10],21.9 µM (active)
same,Potency,[1],13.8 µM (active)
same,Potency,[2],inactive
same,Potency,[3],inactive
same,Potency,[4],19.3 µM (active)
same,Potency,[5],inactive
same,Potency,[6],49 µM (active)
same,Potency,[7],inactive
CCN(CC)CCCC(C)Nc1c2ccc(Cl)cc2nc2ccc(OC)cc12 (centres undefined),Potency,[1],23.9 µM (active)
same,Potency,[2],inactive
same,Potency,[3],inactive
same,Potency,[11],inactive
same,Potency,[5],inactive
same,Potency,[13],inactive
same,outcome,[14],inactive
same,Potency,[15],16.8 µM (active)
same,outcome,[16],inactive
CC(C)C(C)(C)C(C)(C)C(C)(C)S,Potency,[2],inactive
same,Potency,[3],inactive
same,Potency,[11],inactive
same,Potency,[6],inactive
same,Potency,[7],inactive
same,Potency,[13],inactive
same,Potency,[17],inactive
O=C(O)c1c(Cl)cccc1Cl,Potency,[10],inactive
same,Potency,[1],inactive
same,Potency,[2],inactive
same,Potency,[3],inactive
same,Potency,[4],inactive
same,Potency,[5],inactive
same,Potency,[12],inactive
same,Potency,[18],inactive
same,Potency,[6],inactive
same,Potency,[9],inactive
CCCCCOc1ccccc1/C(=C\SC)n1ccnc1,Potency,[10],inactive
same,Potency,[1],inactive
same,Potency,[2],inactive
same,Potency,[3],inactive
same,Potency,[4],13.3 µM (active)
same,Potency,[5],inactive
same,Potency,[7],inactive
same,Potency,[9],inactive

# — PubChem BioAssay (Tox21)
